Most compounds without a hit are left out; they make up all but 7.3% or so of the library.
p53 reactivator – re-activators of mutant p53; H1299 p53-A138V BP100-luciferase reporter, luminescence, 24 h; Potency, µM (top dose mostly 92.2 µM), for the others: at the top dose activity change, positive = activation, actives largely listed as activators; AID 504706; actives 0.063% (n = 320,000); also: % of control where 0% means no effect; nearly all actives have a fitted effect of over 45% in size
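H1299 (p53-null), stable ts p53-A138V + BP100-Luc; 1000 cells/well, Opti-MEM/10% FBS; cpd 4 pt, 1:5; 24 h, 37 deg C, 5% CO2; detection reagent 10 min RT; luminescence.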
FLuc counter – inhibits or activates purified firefly luciferase, miR-21 counter-screen; Potency, µM (top dose mostly 57.5 µM), inactives show at the top dose activity change, negative = inhibition, actives largely listed as inhibitors; AID 588342; actives 6.9% (n = 360,000); purified FLuc, Km substrates, luminescence inhibition; P08659;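 also: plate controls were vehicle for no effect and reference inhibitor for full effect; nearly all actives have a fitted effect of over 55% in size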
Target sequence (P08659 whole entry, looked up): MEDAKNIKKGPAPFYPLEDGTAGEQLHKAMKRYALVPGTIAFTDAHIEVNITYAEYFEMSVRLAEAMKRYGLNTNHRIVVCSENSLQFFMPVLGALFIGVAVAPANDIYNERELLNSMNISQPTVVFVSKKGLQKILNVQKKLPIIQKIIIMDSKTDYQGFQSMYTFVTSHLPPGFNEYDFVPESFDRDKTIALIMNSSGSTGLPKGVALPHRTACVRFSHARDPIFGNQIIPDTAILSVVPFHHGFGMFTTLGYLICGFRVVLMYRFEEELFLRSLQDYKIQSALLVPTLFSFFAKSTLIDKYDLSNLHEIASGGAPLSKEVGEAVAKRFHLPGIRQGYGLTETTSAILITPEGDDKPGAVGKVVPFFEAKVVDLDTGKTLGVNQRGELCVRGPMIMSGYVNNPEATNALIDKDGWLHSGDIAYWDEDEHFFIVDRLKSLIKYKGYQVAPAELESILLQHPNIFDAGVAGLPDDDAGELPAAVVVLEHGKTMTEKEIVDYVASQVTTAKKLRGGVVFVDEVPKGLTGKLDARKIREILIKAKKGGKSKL
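Purified P. pyralis luciferase, 10 nM final, with Km-level 10 uM D-luciferin and 10 uM ATP in 50 mM Tris acetate pH 7.5, 10 mM Mg acetate, 0.01% Tween-20, 0.05% BSA; 6-point qHTS titration about 60 µM downward; luminescence read.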
NPC1 prom act – NPC1 promoter activation | Huh7 NPC1 promoter luciferase reporter, 24 h | actives 2.4% (n = 320,000) | Potency, µM (highest dose often 9.22 µM), inactives show at the highest dose activation, usual class: activators | AID 485313; also: % of control where 0% means no effect; nearly all actives have a fitted effect of over 60% in size
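Luminescence from an NPC1 promoter-driven luciferase reporter in stably transfected Huh7 cells was measured after 24 h compound treatment at 37 °C, followed by 10 min ambient incubation with luciferase detection reagent.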
ELG1 genotox – genotoxicity induction in ELG1-luciferase HEK293T cells. Potency, µM (top dose mostly 46 µM), inactives show top-dose activity change, positive = activation, most hits filed as activators. HEK293T ELG1-luciferase reporter, luminescence, 16 h. actives 1.3% (n = 330,000); also: % of control where 0% means no effect; nearly all actives have a fitted effect of over 60% in size
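Screening used a luciferase reporter fused to human ELG1 in HEK293T cells. Luminescence was read on a CCD plate imager after 16 hr exposure and 30 min ONE-Glo incubation.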
Rab9 promoter act – activators of Rab9 promoter | AID 485297 | Huh7 Rab9 promoter-luciferase reporter, luminescence, 24 h | Potency, µM (highest dose often 9.22 µM), for inactives: at the top dose activation, negative = inhibition, hits mostly activators | actives 2.8% (n = 320,000); also: % of control where 0% means no effect; nearly all actives have a fitted effect of over 60% in size
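Rab9 promoter-driven luciferase in stably transfected Huh7 cells; 1500 cells/well rested 2 h, exposed to compound in DMSO for 24 h at 37 °C, 5% CO2. Luminescence read 10 min after adding luciferase reagent at ambient temperature.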
SMN2 splice enh – SMN2 splice variant enhancement | Potency, µM (top dose mostly 46.1 µM), without a hit: top-dose activity change, positive = activation, usual class: activators | actives 2.8% (n = 210,000) | HEK293 SMN2-luciferase splicing reporter, luminescence, 30-36 h | AID 1458; also: % of control where 0% means no effect; nearly all actives have a fitted effect of over 55% in size
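qHTS luciferase splicing reporter: luminescence rises when SMN2 exon 7 is included in transfected HEK293 cells. Compound exposure lasted 30-36 h at 37C, with 4.5 mM final sodium butyrate as control, followed by a ONE-Glo read.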
* hit, by the source's call; ? = inconclusive; nt = no result given; [ ] = remark or other dose. Calls follow the shape of the dose curve; as a rule, active = well fitted curve in the direction sought with a large enough effect; inconclusive = small, poorly fitted or top-dose-only effect, or another doubt; inactive = no such curve, though single readings can be large; an effect the other way counts as inactive or inconclusive. Potency is read from the fitted curve at half-maximal effect.

SMILES	p53 reactivator	FLuc counter	NPC1 prom act	ELG1 genotox	Rab9 promoter act	SMN2 splice enh
COc1cccc(/C=C2\Oc3cc(OCC(=O)N4CCC[C@H]4C(=O)O)ccc3C2=O)c1	nt	2.7µM*	0%	8%	-3%	nt
COC(=O)c1ccc(CSc2nnc(C)s2)cc1	10%	?	?	27%	3.5µM*	25µM*
Cc1ccc(N2CC(c3nnc(Cc4ccc(Cl)cc4)o3)CC2=O)cc1 (configuration not stated)	nt	-9%	nt	nt	nt	-13%
Clc1nc(Nc2ccccc2)nc(Nc2ccccc2)n1	?	24µM*	0%	7%	5%	-15%
CC(C)(C)c1ccc(-c2nnc(SCC(=O)O)n2N)cc1	0%	11µM*	17%	6%	8%	4%
Cc1cccc(NC(=O)CSc2nc3ccccc3nc2N2CCCCC2)c1C	nt	0%	nt	nt	nt	-2%
O=C(NCCO)c1cccc(Cl)c1	17%	4%	?	nt	0.0063µM*	-2%
CCN(c1ccccc1)c1nnc(NC(=O)Nc2ccc(C)cc2)s1	nt	1%	nt	nt	nt	nt
Cc1cc(C(=O)OCC(=O)NCCc2ccc(S(N)(=O)=O)cc2)c2ccccc2n1	-5%	1%	1%	1%	-3%	nt
Fc1ccc(-c2ncc3ccccn23)cc1	0%	-15%	0%	7%	0%	nt
Cc1cccc(C(=O)N2CCCC(c3nc(-c4ccc(C)o4)no3)C2)c1 (configuration not stated)	?	?	?	9%	4µM*	nt
Cc1cccc2sc(NC(=O)CCNS(=O)(=O)c3cccs3)nc12	-14%	-1%	-10%	-8%	5%	1%
O=C(COc1cccc2cccnc12)N/N=C/c1ccc(O)cc1	?	17µM*	-4%	-5%	1%	12%
Cc1ccccc1CNC(=O)c1ccc(NC(=O)c2nsc3ccccc23)cc1	nt	6.7µM*	nt	nt	nt	nt
CCOC(=O)c1c(C)[nH]c(N=Nc2ccccc2Cl)c1C	?	12µM*	?	?	?	nt
COc1ccc2nc(NC(=O)c3ccc4ncsc4c3)sc2c1	?	1.1µM*	2.8µM*	5.8µM*	1.8µM*	?
CCCCc1nc2cc(C(=O)N3CCC(OCCOC)CC3)ccc2o1	16%	?	18%	?	15%	nt
Cn1cccc1C(=O)N1CCC2(CCN(Cc3nccs3)CC2)CC1	nt	nt	nt	nt	nt	-16%
O=C(CCCC(=O)OCC(=O)c1ccc(Cl)cc1Cl)Nc1cc(C(F)(F)F)ccc1Cl	1%	3.8µM*	1%	0%	-3%	-2%
CCOC(=O)C1CCCN(C(=O)COC(=O)c2cccs2)C1 (configuration not stated)	?	nt	nt	6%	nt	nt
NC(=S)N/N=C/c1ccccc1O	3%	2%	2%	-5%	-6%	nt
COc1cc(/C=C2\CCC(C3CCCC3)C2=O)cc(OC)c1OC (configuration not stated)	10%	?	3%	3%	14%	nt
O=C(CSc1nnc2[nH]c(=O)cc(-c3ccccc3)n12)Nc1cc(C(F)(F)F)ccc1Cl	nt	0.21µM*	nt	nt	nt	nt
O=C(NC1CC(=O)N(c2ccccc2)C1)c1ccc(S(=O)(=O)N2CCCCC2)cc1 (configuration not stated)	nt	-9%	nt	nt	nt	nt
CC(C)(C)c1cc(NC(=O)CSc2nnc(NCc3ccccc3)s2)n(-c2ccccc2)n1	8%	19µM*	-1%	-12%	0%	-35%
Fc1cccc(Nc2c3c(nc4ccccc24)CCC3)c1	3%	-2%	-11%	-3%	4%[1.84 µM]	nt

Screening results: PubChem, National Center for Advancing Translational Sciences (NCATS)
